Tested on: RIOK1
Details: concentration: 1 μM,replicates: in singlicate; n = 1
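Further: KINOMEscan kinase panel screen.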

Question: For `CC(C)c1nc(-c2cccc(NS(=O)(=O)c3ccccc3)c2)c(-c2ccnc(Nc3ccc4c(c3)CN(C)CC4)n2)s1` [GSK1649598], which “%Inh” value is on record?
Answer: 18%

Question: `C[C@@H](Oc1cc(-n2cnc3cc(-c4cnn(C)c4)ccc32)sc1C(N)=O)c1ccccc1Cl` [GSK580432] was tested. Which “%Inh” value did it give?
Answer: 100%

Question: `CCn1c(-c2nonc2N)nc2cncc(CNC3CCNCC3)c21.Cl` [SB-747651] was tested. Which “%Inh” value did it give?
Answer: 30%

Question: For `CN1CCN(CCCNc2nccc(-c3c(-c4ccc(F)cc4)nn4cc(C(N)=O)ccc34)n2)CC1` [GW622475], which “%Inh” value is on record?
Answer: 46%

Question: Which “%Inh” value does the source give for `Cc1ccc(C(=O)Nc2ccc(Oc3ccc4nc(NC(=O)C5CC5)cn4c3)c(F)c2)c(=O)n1-c1ccccc1` here?
Answer: 0%

Question: With `CC(=O)Nc1ccc(-c2cc3ncnc(SCC(=O)O)c3s2)cc1` as the compound, how does the “%Inh” value read?
Answer: 8%

Question: With `Cn1ccc2ncnc(Oc3ccc(NC(=O)Nc4ccnc(C(F)(F)F)c4)c(Cl)c3)c21` as the compound, how does the “%Inh” value read?
Answer: 0%

Question: How did the “%Inh” value turn out when `NC(=O)c1ccc(-c2cc3ncnc(SCC(=O)O)c3s2)cc1` was run?
Answer: 0%

Question: For `CN(c1ccc2c(c1)nc(NCc1ccc(F)cc1)n2C)c1ccnc(Nc2ccc(CS(C)(=O)=O)cc2)n1.Cl` [GW813244], which “%Inh” value is on record?
Answer: 1%

Question: How did the “%Inh” value turn out when `FC(F)(F)c1cc(Br)cc(Nc2nccc(-c3cnn4ncccc34)n2)c1` [GW810578] was run?
Answer: 0%

Question: How did the “%Inh” value turn out when `Cn1ccc2ncnc(Oc3ccc(NC(=O)Nc4cccc(C(F)(F)F)c4)c(F)c3)c21` was run?
Answer: 0%

Question: For `CCCC(=O)Nc1n[nH]c2ncccc12` [SB-601436], which “%Inh” value is on record?
Answer: 0%

Question: For `CN(c1ccccc1CNc1nc(Nc2ccc3c(c2)CC(=O)N3)ncc1C(F)(F)F)S(C)(=O)=O`, which “%Inh” value is on record?
Answer: 41%

Question: For `COC(=O)c1cccc(NC(=O)NC2CCN(c3ccnc(Nc4cc(OC)c(OC)c(OC)c4)n3)C2)c1` (stereo not shown) [GSK1379767], which “%Inh” value is on record?
Answer: 70%

Question: With `Cc1n[nH]c2cc(Nc3ccnc(Nc4cccc(CN5CCOCC5)c4)n3)ccc12` [GW682569] as the compound, how does the “%Inh” value read?
Answer: 100%

Question: Which “%Inh” value does the source give for `O=C(Nc1cccc(C(F)(F)F)c1)c1cccc(Oc2ccc3nccn3n2)c1` here?
Answer: 0%

Question: With `C[C@@H]1CNc2c(sc3ccc4nc(-c5ccc(O)cc5)ccc4c23)C(=O)N1` as the compound, how does the “%Inh” value read?
Answer: 0%

Question: How did the “%Inh” value turn out when `O=C(Nc1n[nH]c2cc(-c3ccco3)ccc12)C1CC1` [SB-737447] was run?
Answer: 81%

Question: `Cn1cc(-c2cccc3c(N)c(C(N)=O)nnc23)cn1` was tested. Which “%Inh” value did it give?
Answer: 36%

Question: For `OCCn1cc(-c2cnc3nnn(Cc4ccc5ncccc5c4)c3n2)cn1`, which “%Inh” value is on record?
Answer: 0%

Question: For `Cl.c1ccc(Oc2ccc(Nc3ccnc4cc(-c5ccc(CN6CCNCC6)o5)ccc34)cc2)nc1` [GW567142], which “%Inh” value is on record?
Answer: 0%

Question: With `CS(=O)c1ccc(-c2coc3ccc(-c4n[nH]c(=O)o4)cc23)cc1` (stereo not shown) as the compound, how does the “%Inh” value read?
Answer: 15%

Question: For `CS(=O)(=O)Nc1ccc(-c2ccnc3[nH]ccc23)cc1` [GSK993273], which “%Inh” value is on record?
Answer: 98.6%

Question: With `COC(=O)Nc1nc2cc(Oc3ccc(NC(=O)Nc4cc(C(F)(F)F)ccc4Cl)cc3)ccc2[nH]1.Cl` [GW697465] as the compound, how does the “%Inh” value read?
Answer: 0%

Question: `O=C(Nc1ccc(Oc2ccc3nc(NC(=O)C4CC4)cn3n2)c(F)c1)c1cccn(-c2ccccc2)c1=O` was tested. Which “%Inh” value did it give?
Answer: 13%

Question: With `CCNCC(Cc1ccccc1)NC(=O)c1cc(Br)c(-c2ccnc3[nH]ccc23)s1.Cl.Cl` (stereo not shown) [GSK1383280] as the compound, how does the “%Inh” value read?
Answer: 61%

Question: Which “%Inh” value does the source give for `Cc1ccn2nc(-c3ccc(F)cc3)c(-c3ccncc3)c2c1.Cl` [GW457859] here?
Answer: 23%

Question: With `C[C@@H]1CNc2c(sc3ccc4nc(-c5ccncc5)ccc4c23)C(=O)N1` as the compound, how does the “%Inh” value read?
Answer: 0%

Question: `Nc1nccc(-c2ccc3c(N)n[nH]c3c2)n1` [GSK1034945] was tested. Which “%Inh” value did it give?
Answer: 96.5%

Question: `COC(=O)c1cccc(NC(=O)NC2CCN(c3ccnc(NCc4ccc(F)cc4)n3)CC2)c1` [GSK1379860] was tested. Which “%Inh” value did it give?
Answer: 22%

Question: Which “%Inh” value does the source give for `CC(=O)Nc1nc2cnc(Nc3cc(NC(=O)c4cccc(CC(C)(C)C#N)c4)ccc3C)nc2s1` here?
Answer: 0%

Question: For `O=C1NCCc2[nH]c(-c3ccncc3)cc21`, which “%Inh” value is on record?
Answer: 35%

Question: With `COc1cccc(CNC(=O)NC2CCN(c3ccnc(Nc4cc(OC)c(OC)c(OC)c4)n3)C2)c1` (stereo not shown) [GSK1379765] as the compound, how does the “%Inh” value read?
Answer: 63%

Question: For `NC(=O)Nc1sc(-c2ccc(F)cc2)cc1C(N)=O` [GW789449], which “%Inh” value is on record?
Answer: 99.4%

Question: With `CS(=O)(=O)c1cccc(CNc2nc(Nc3ccc4c(c3)[C@@H]3C[C@@H]4CNC3=O)ncc2C(F)(F)F)c1` as the compound, how does the “%Inh” value read?
Answer: 76%

Question: `O=c1[nH]cc(-c2ccc(O)cc2)c2sc(-c3ccncc3)cc12` [GSK1033723] was tested. Which “%Inh” value did it give?
Answer: 1%

Question: `CC(C(=O)NC1CCN(c2ccnc(Nc3ccc(F)cc3)n2)C1)c1ccc(Cl)cc1` (stereo not shown) [GSK1379713] was tested. Which “%Inh” value did it give?
Answer: 35%

— publication PMC5540273 (PLoS ONE, 2017)
